From PubChem BioAssay AID2661 (Broad Institute, 2010)
Screen size: about 320,000 compounds; about 240 (0.075%) were called active. The sample holds actives, similar compounds and a random draw of the others, so the mix is not that of the screen.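 Rule for the calls: active = inhibition at or above 25%, using the most active replicate where run in duplicate; inactive = inhibition below 25%.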

biological target: Serine/threonine-protein kinase 33 (Homo sapiens) (UniProt Q9BYT3); experiment: inhibitors of purified STK33 kinase, primary screen, biochemical, ADP-Glo luminescence, homogeneous, cell-free (AID 2661); settings: purified STK33, MBP phosphorylation, at 10 µM, active compounds read high
Sequence (Q9BYT3 whole entry, looked up): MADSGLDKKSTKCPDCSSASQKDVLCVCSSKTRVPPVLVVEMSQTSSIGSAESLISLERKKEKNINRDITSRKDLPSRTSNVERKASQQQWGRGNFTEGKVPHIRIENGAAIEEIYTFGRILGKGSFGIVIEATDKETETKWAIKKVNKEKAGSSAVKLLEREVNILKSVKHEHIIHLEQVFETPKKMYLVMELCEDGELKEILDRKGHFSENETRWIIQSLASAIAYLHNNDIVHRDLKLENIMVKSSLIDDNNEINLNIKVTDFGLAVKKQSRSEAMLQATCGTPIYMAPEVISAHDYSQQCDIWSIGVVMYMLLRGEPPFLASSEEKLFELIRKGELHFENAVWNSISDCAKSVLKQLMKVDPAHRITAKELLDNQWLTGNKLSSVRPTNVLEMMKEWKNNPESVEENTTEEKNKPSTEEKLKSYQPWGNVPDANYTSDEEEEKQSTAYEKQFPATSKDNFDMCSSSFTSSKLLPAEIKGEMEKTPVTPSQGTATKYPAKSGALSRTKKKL

inhibition, active:
CCn1c(/C=C/c2ccc([N+](=O)[O-])o2)nc2ccccc2c1=O 84.6%
S=C(Nc1cccc(Cl)c1)Nc1ccc2cn[nH]c2c1 27%
COc1ccc(N=Cc2c(O)[nH]c3ccccc23)cc1OC 52.5%

inhibition, inactive:
COCC(C)n1c(SCC(=O)NC2CCCCC2C)nc2ccccc2c1=O (stereo not given) 1.21%
O=C(COC(=O)c1n[nH]c2ccccc12)Nc1ccccc1Br -1.11%
COc1ccc(C(=O)COC(=O)C(O)c2ccccc2)c(OC)c1 (stereo not given) -0.118%
O=C(Nc1ccccc1-c1ccccc1)c1cccs1 4.17%
CCC(CO)Oc1cc(NC(=O)c2ccc(Cl)cc2)c2ncn(C(C)C)c2c1 (stereo not given) -0.728%
CCOC(=O)COc1cc(O)c2c(=O)cc(-c3ccccc3)oc2c1 1.27%
Cn1c(N)c(C(=O)COC(=O)c2ccc3ccccc3c2)c(=O)n(C)c1=O -1.35%
Cn1cncc1C#Cc1c(-c2ccsc2)sc2ccccc12 0.202%
O=C(COC(=O)c1ccc(F)cc1)NCC1COc2ccccc2O1 (stereo not given) -0.961%
CNC[C@@H]1Oc2c(NS(C)(=O)=O)cccc2C(=O)N([C@@H](C)CO)C[C@H]1C -0.879%
Cc1onc(-c2c(F)cccc2Cl)c1C(=O)OCC(=O)N1C(C)CCCC1C (stereo not given) -0.377%
COc1ccc(-c2oc3ncn(Cc4ccco4)c(=N)c3c2-c2ccc(OC)cc2)cc1 0.0388%
O=C1OC[C@@H]2CCCN2C(=O)[C@H](CC(=O)N(CCO)Cc2ccccc2)C/C=C\CC[C@@H]1Cc1ccc(F)cc1 -0.762%
Cc1csc(=O)n1CC(=O)Nc1ccc(S(C)(=O)=O)cc1 -0.384%
CCN(C[C@H]1N[C@@](Cc2ccccc2)(C(=O)OC)[C@H]2C(=O)N(Cc3ccccc3)C(=O)[C@@H]12)C(=O)c1ccc(C)cc1 -0.0719%
O=[N+]([O-])c1ccc(N=Cc2c(O)ccc3ccccc23)cc1 -0.767%
O=C(NNS(=O)(=O)c1c(F)cc(F)c(Cl)c1F)C12CC3CC(CC(C3)C1)C2 0.0785%
O=C(NCc1ccc2c(c1)OCO2)c1cc([N+](=O)[O-])ccc1N1CCOCC1 0.302%
Cc1ccc(NC(=O)Cn2cnc3c(OCc4ccccc4)ncnc32)cc1C -0.221%
Cc1cccc(C(=O)OCC(=O)NC(C)C2CC3CCC2C3)c1O (stereo not given) -0.0496%
C[C@H](CO)N1C[C@H](C)[C@H](CN(C)C(=O)Nc2ccc(C(F)(F)F)cc2)Oc2c(NC(=O)c3ccncc3)cccc2C1=O -1.64%
O=C(COC(=O)c1ccc(O)cc1O)c1ccc2c(c1)OCCO2 1.53%
COc1ccccc1C(=O)COC(=O)COc1ccc(C#N)cc1 5.03%
Cc1ccc(CNC(=O)COC(=O)C2CCC2)cc1 -0.167%
COC(=O)[C@]1(Cc2ccccc2)N[C@H](CN(C)S(=O)(=O)c2ccc(F)cc2)[C@@H]2C(=O)N(Cc3ccccc3)C(=O)[C@@H]21 0.777%
COc1ccc2sc(-c3ccc(S(C)(=O)=O)cc3)c(-c3ccc(C(N)=O)cc3)c2c1 0.996%
CN=C(Nc1cccc(S(=O)(=O)N2CCOCC2)c1)c1ccccc1 -1.05%
Cc1ccc(S(=O)(=O)N2[C@@H](c3ccc(Br)cc3)C(C(=O)O)=C[C@H]2CC2CCCC2)cc1 -2.01%
Cc1ccc(NC(=O)c2ccc(Cl)nc2)cc1S(=O)(=O)N1CCOCC1 -0.219%
Cc1ccc(C(=O)OCC(=O)N2CCCCCC2)cc1S(=O)(=O)N1CCOCC1 -2.28%
COc1cc(/C=N/NC(=O)Cc2ccccc2)cc(OC)c1OC -2.17%
COc1ccccc1C(=O)OCC(=O)Nc1cccc(S(=O)(=O)NC2=NCCCCC2)c1 -2.03%
CCn1c(=O)c([N+](=O)[O-])c(NCc2ccc3c(c2)OCO3)c2ccccc21 2.57%
C=CC[C@@H](CC(=O)N[C@H](CO)Cc1ccccc1)C(=O)N[C@@H](COC(=O)[C@@H](CC=C)Cc1ccc(F)cc1)Cc1c[nH]c2ccccc12 -0.564%
O=C(N[C@@H]1C/C=C\C[C@@H](CC(=O)N(CCO)Cc2ccccc2)C(=O)N[C@H](Cc2ccccc2)COC1=O)OCC1c2ccccc2-c2ccccc21 -2.32%
Cc1ccc(C)c(NC(=O)COC(=O)c2nn(C)c(=O)c3ccccc23)c1 0.213%
O=C(OCCN1C(=O)c2ccccc2C1=O)[C@@H]1CC(O)CN1S(=O)(=O)c1ccccc1[N+](=O)[O-] (stereo not given in full) -1.85%
COc1ccc(S(=O)(=O)N2CCN(c3cnccn3)CC2)cc1 0.373%
COc1cc(SC)ccc1C(=O)NNC(=O)C1COc2ccccc2O1 (stereo not given) -1.07%
CC(C)C[C@H](CO)Nc1nc(N(C)c2cccc(Cl)c2)c2ncn(C(C)C)c2n1 -0.739%
O=C1NC(Cc2ccc(O)cc2)c2nc3ccc(Cl)cc3c(=O)n2-c2ccccc21 (stereo not given) -0.58%
C[C@H](NS(=O)(=O)c1ccc(Cl)cc1)C(=O)OCC(=O)N1CCOCC1 -1.2%
COc1cc(OC)cc(C(=O)NCC(=O)OCC(=O)NC(C)CCc2ccccc2)c1 (stereo not given) -0.78%
COc1ccc2nc3n(c(=O)c2c1)-c1cc(C)ccc1C(=O)NC3Cc1ccc(O)cc1 (stereo not given) -0.57%
Cc1ccc2c(c1)NC(=O)[C@@]1(C)[C@@H](c3ccccc3)[C@H]3COc4ccc(Cl)cc4[C@@H]3N1C2=O -0.222%
O=C(COC(=O)c1ccc2c(c1)OCCO2)NCc1ccccc1Cl 0.627%
COc1ccccc1N=Cc1c(O)c2ccccc2oc1=O -1.49%
CCN(CC(=O)NCc1ccc(F)cc1)S(=O)(=O)c1ccc(Cl)s1 0.0366%
CN(CC(=O)Nc1ccc(C(N)=O)cc1)S(=O)(=O)c1ccc2c(c1)OCCO2 -0.492%
COc1cc(OC)cc(C(=O)NNC(=O)Cc2cccs2)c1 -0.657%
CC(=O)C(CC(=O)N1CCCC1)C(=O)Nc1ccc(Cl)cc1 (stereo not given) -0.972%
CCOC(=O)C1CCN(C(=O)CN2C(=O)NC(C)(c3ccc4cc(OC)ccc4c3)C2=O)CC1 (stereo not given) -0.656%
